A short description of this experiment: growth inhibition of WT strain, primary screen, mitochondrial fusion inhibitor project, WT and mutant strains, chemical genetic (AID 1362). As to conditions: mitochondrial fusion phenotypic screen, at 10 µM.
The mark [1] stands for this setting: WT strain, growth inhibition, stronger effect = higher value.

Structures are written as SMILES. In all, about 190,000 compounds went through this assay and about 4,000 (2.1%) were called active. No stated cut-off is given here; in the data, active means inhibition above about 58%; inactive means the rest, inconclusive results apart; tested in S. cerevisiae. The entries come from a sample that favours actives as a whole.

Consider `CCn1c(SCc2ccc(C)cc2)nnc1-c1nn(-c2ccccc2)ccc1=O`, for which the inhibition (usually the relative decrease from the control value, in per cent) is 4.19% (inactive) under setting [1] and -13.4% (mutant strain inhibition).

`c1ccc2c(c1)OCC(CNc1ncnc3nc[nH]c13)O2` (stereo unspecified): the inhibition is, setting by setting: under setting [1], 5.51% (inactive); (mutant strain inhibition) -5.69%.

`CCCN(CC(=O)Nc1ccc(OC)c(OC)c1)CC(=O)Nc1ccc(F)c(F)c1F`: the inhibition was 4.56% (inactive) under setting [1] and 28.4% (mutant strain inhibition).

As for `COc1cc(C(=O)NCc2ccc(-n3cccc3)cc2)cc(OC)c1OC`, the inhibition was 4.37% (inactive) under setting [1] and -13.6% (mutant strain inhibition).

Consider `CS(=O)(=O)N(CC(O)Cn1c2ccccc2c2ccccc21)c1cccc2ccccc12` (stereo unspecified), for which the inhibition was 31.9% (inactive) under setting [1] and 7.33% (mutant strain inhibition).

Consider `CC(C)(C)OC(=O)N/N=C/c1cn(-c2ccccc2)nc1-c1cccnc1`, for which the inhibition is -8.33% (inactive) under setting [1] and -1.71% (mutant strain inhibition).

As for `COc1ccc(NC(=S)Nc2ccc(S(N)(=O)=O)cc2)c(C)c1`, the inhibition is 13.8% (inactive) under setting [1] and 6.64% (mutant strain inhibition).

Take `CCc1ccccc1NC(=S)N(CCN1CCCCCC1)Cc1ccco1`: the inhibition runs as follows: under setting [1], -9.37% (inactive); (mutant strain inhibition) 22.4%.

Take `CC(=O)n1cc([C@@H]2C=C(C(=O)N3CCN(Cc4ccc5c(c4)OCO5)CC3)O[C@H](OCc3ccc(CO)cc3)C2)c2ccccc21`: the inhibition reads like this: under setting [1], 1.15% (inactive); (mutant strain inhibition) 3.61%.

Take `CSc1ccc(C(=O)C2CCCN(C(=O)c3ccc(C)nc3)C2)cc1` (stereo unspecified): the inhibition is, setting by setting: under setting [1], 0.28% (inactive); (mutant strain inhibition) -10.8%.

Regarding `COc1cc(SC#N)ccc1N=Cc1c(C)[nH]n(-c2ccc(C)cc2)c1=O`, the inhibition is, setting by setting: under setting [1], 81.4% (active); (mutant strain inhibition) 11.6%.

In the case of `CC(C)(C)c1csc(NC2=NS(=O)(=O)c3ccccc32)n1`, the inhibition is, setting by setting: under setting [1], -0.65% (inactive); (mutant strain inhibition) -32.5%.

As to `COc1cccc2cc(S(=O)(=O)c3ccc(C)cc3)/c(=N/NS(=O)(=O)c3ccc(C)cc3)oc12`, the inhibition runs as follows: under setting [1], -19.1% (inactive); (mutant strain inhibition) 0.47%.

With `COc1ccc(Cn2c(=O)cc(C)[nH]c2=S)cc1`, the inhibition by setting is: under setting [1], -15.8% (inactive); (mutant strain inhibition) -20.1%.

`O=S(=O)(NCCOc1cccc2cccnc12)c1ccc(F)cc1`: the inhibition is, setting by setting: under setting [1], 0.13% (inactive); (mutant strain inhibition) 5.48%.

In the case of `CCOC(=O)N/N=C/c1cn(Cc2ccccc2Cl)c2ccccc12`, the inhibition under setting [1] is -3.34% (inactive) and the inhibition (mutant strain inhibition) came to -14.2%.

Consider `COc1ccc(-c2csc(NC(=O)c3ccc(N4C(=O)CCC4=O)cc3)n2)cc1OC`, for which the inhibition was 7.99% (inactive) under setting [1] and 3.27% (mutant strain inhibition).

Consider `NS(=O)(=O)c1ccc(NC(=S)NC(=O)c2cccc(Br)c2)cc1`, for which the inhibition reads like this: under setting [1], 11% (inactive); (mutant strain inhibition) 20.3%.

As for `CC1CC(C)(C)NC(=S)N1CCC(=O)N1CCN(Cc2ccccc2)CC1` (stereo unspecified), the inhibition is -6.52% (inactive) under setting [1] and -4.03% (mutant strain inhibition).

Turning to `Cc1cc(=O)[nH]c(SCC(N)=O)c1C#N`, the inhibition is 59.8% (active) under setting [1] and -65.4% (mutant strain inhibition).

Take `CC(=O)N1CCN(S(=O)(=O)c2c(F)cc(F)c(Cl)c2F)CC1`: the inhibition is -3.19% (inactive) under setting [1] and 3.15% (mutant strain inhibition).

With `CCCCCN(C(=O)NC(=O)Nc1cccc(C)c1C)S(C)(=O)=O`, the inhibition by setting is: under setting [1], -2.53% (inactive); (mutant strain inhibition) 12%.

For the molecule `CO/N=C/c1ccc(N2CCN(C(=O)c3cccc(Cl)c3)CC2)c([N+](=O)[O-])c1`, the inhibition was 36.5% (inactive) under setting [1] and 22.2% (mutant strain inhibition).

Take `COc1ccc(OC)c(C(=O)c2ccc(C(=O)N3CCN(Cc4csc(C)n4)CC3)cc2)c1`: the inhibition by setting is: under setting [1], -23% (inactive); (mutant strain inhibition) 5.3%.

`COc1ccc(CN2CCCC(C(=O)c3ccc(Cl)cc3)C2)cc1Cn1cncn1` (stereo unspecified): the inhibition is -19.6% (inactive) under setting [1] and -4.89% (mutant strain inhibition).

As for `CC(=O)NC(Cc1ccccc1)C(=O)NC1CCN(c2ncccc2[N+](=O)[O-])CC1` (stereo unspecified), the inhibition under setting [1] was 6.05% (inactive) and the inhibition (mutant strain inhibition) is 4.93%.

For the molecule `O=S(=O)(O)c1nc2ccccc2n1Cc1ccc(Cl)cc1Cl`, the inhibition is 18.7% (inactive) under setting [1] and 26% (mutant strain inhibition).

For `Cc1ccc(OCc2n[nH]c(=S)n2-c2ccccc2)cc1`, the inhibition under setting [1] is 11.4% (inactive) and the inhibition (mutant strain inhibition) came to 20.6%.

As to `CCc1nc2ccccc2c(C(=O)NCc2ccc(OC)cc2)c1C`, the inhibition was -7.63% (inactive) under setting [1] and -13.1% (mutant strain inhibition).

For `CC1(C)CC(=O)c2cnc3nc4ccccc4n3c2C1`, the inhibition was 16.6% (inactive) under setting [1] and -7.45% (mutant strain inhibition).

With `Cc1nc(N2CCC(C)CC2)c2c(C)c(C(=O)Nc3cc(F)ccc3C)sc2n1`, the inhibition was 64% (active) under setting [1] and -25.2% (mutant strain inhibition).

For the molecule `CCOC(=O)c1cnc2[nH]c3ccccc3n2c1=O`, the inhibition is 2.43% (inactive) under setting [1] and -12.9% (mutant strain inhibition).

For `CCNC(=S)NNC(=O)C1CCN(Cc2ccccc2)CC1`, the inhibition is 2.38% (inactive) under setting [1] and -10.7% (mutant strain inhibition).

In the case of `COC(=O)c1sc2ncccc2c1OCc1ccc(Cl)cc1Cl`, the inhibition by setting is: under setting [1], 12.8% (inactive); (mutant strain inhibition) -2.97%.

As for `Cc1nn(Cc2ccccc2)c(C)c1C(=O)NCCN1C(=O)S/C(=C\c2ccc(F)cc2)C1=O`, the inhibition was 0.77% (inactive) under setting [1] and 0.61% (mutant strain inhibition).

For the molecule `CSCc1cc(N2CCOCC2)nc(SCc2ccc(Cl)cc2Cl)n1`, the inhibition was 79.1% (active) under setting [1] and 52.8% (mutant strain inhibition).

Regarding `COc1cc(/C=C/C(=O)OCC(=O)Nc2cccc(Oc3ccccc3)c2)ccc1O`, the inhibition by setting is: under setting [1], 68.3% (active); (mutant strain inhibition) 29%.

With `Cc1nn(CC(=O)NCc2ccccn2)c(C)c1[N+](=O)[O-]`, the inhibition reads like this: under setting [1], -4.5% (inactive); (mutant strain inhibition) 4.36%.

As for `COc1ccc(-c2nn(-c3ccccc3)cc2/C=N/Nc2ccccn2)cc1OC`, the inhibition by setting is: under setting [1], 60.2% (active); (mutant strain inhibition) 31.9%.

Regarding `C/C(=C\C(=O)c1ccccc1)Nc1cccc(O)c1`, the inhibition runs as follows: under setting [1], 85.2% (active); (mutant strain inhibition) 17.2%.

Take `c1ccc2c(NC3C4CC5CC(C4)CC3C5)nc(N3CCOCC3)nc2c1` (stereo unspecified): the inhibition by setting is: under setting [1], 69.3% (active); (mutant strain inhibition) 45.5%.

Regarding `CCn1c(SCC(=O)c2ccc3ccccc3c2)nnc1-c1cccs1`, the inhibition is, setting by setting: under setting [1], 16.5% (inactive); (mutant strain inhibition) -6.78%.

For `CCOc1ccc2c(c1)C(c1ccc(C)cc1)=NNC(c1ccc(C)cc1)=N2`, the inhibition is 45.3% (inactive) under setting [1] and 35.7% (mutant strain inhibition).
